Experimental data published in PubChem BioAssay AID743130 (Broad Institute, 2013).
Values joined by “and” are separate entries in the source; they are usually repeats but may differ in a detail not shown here. Equal values may be shown once.

Assay: cell wall integrity pathway activation in yeast – S. cerevisiae reporter strain, C. neoformans project, dry powder, dose response (AID 743130)
Conditions: S. cerevisiae Rlm1-lacZ reporter, luminescence, 4 h, stronger effect = higher value; at 35 µM unless noted;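 active = fitted curve rises past 20% activation at a concentration no higher than the top valid tested dose; inactive = activity opposite to the expected signal increase, and the rest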

Maximal activation, inactive:
Cc1ccc(OCCn2cnc3ccccc32)cc1 -5.3% [at 4.2 µM]
CCOC(=O)c1c(NC(=O)CNCCN(C)C)sc(C)c1-c1ccccc1 -3% [at 2.1 µM]
Cc1ccc(OCCn2c(SCCO)nc3ccccc32)c(C(C)C)c1 -2.9% [at 2.1 µM]
COC(=O)C1=C(C)N(Cc2ccc(Br)cc2)C(=S)NC1c1ccc(F)cc1 (centres undefined) 9.62% [at 16 µM]
CCOC(=O)c1c(-c2ccc(F)cc2)csc1NC(=O)CN1CCN(C)CC1 8.68% [at 16 µM]
CCOc1ccc(OCCn2c(=S)[nH]c3ccccc32)cc1 -9.4% [at 0.26 µM]
COC(=O)C1=C(C)N(Cc2ccc(F)cc2)C(=S)NC1c1cccc(F)c1 (centres undefined) 3.69%
Cc1cccc(OCCn2c(=S)[nH]c3cc(C(F)(F)F)ccc32)c1 -9% [at 16 µM]
CCOC(=O)c1c(-c2ccc(C(C)(C)C)cc2)csc1NC(=O)CN1CCN(C)CC1 6.67% [at 16 µM]
Cc1ccc2c(c1)[nH]c(=S)n2CCOc1ccccc1 1.98%
Fc1ccccc1OCCn1c(=S)[nH]c2ccccc21 -3.96%
CCOC(=O)c1c(-c2ccc(F)cc2)csc1NC(=O)CN1CCN(CC)CC1 7.91% [at 1 µM]
CCOC(=O)c1c(-c2ccc(C(C)(C)C)cc2)csc1NC(=O)CN1CCN(CC)CC1 2.55% [at 8 µM]
CCOC(=O)c1c(-c2ccc(-c3ccccc3)cc2)csc1NC(=O)CNCCN(C)C -12.6%
Cc1ccc(OCCn2c(=S)[nH]c3ccccc32)cc1 -4.62%
CCOC(=O)c1c(NC(=O)CN2CCN(C)CC2)sc(C)c1-c1ccc(C)cc1 5.75%
Cc1ccccc1OCCn1c(=S)[nH]c2ccccc21 -3.77% [at 1 µM]
Cc1ccc(OCCn2c(C)nc3ccccc32)cc1 1.77%
Cc1ccc(C(C)C)c(OCCn2c(=S)[nH]c3ccccc32)c1 -8.35% [at 0.5 µM]
S=c1[nH]c2ccccc2n1CCOc1ccccc1 3.85% [at 4.2 µM]
COC(=O)C1=C(C)N(Cc2ccccc2)C(=S)NC1c1ccc(Br)cc1 (centres undefined) 6.99% [at 8 µM]
Fc1cccc2c1[nH]c(=S)n2CCOc1ccccc1 -3.67% [at 8 µM]
COC(=O)C1=C(C)N(Cc2ccc(Br)cc2)C(=S)NC1c1ccc(OC)cc1 (centres undefined) 5.5% [at 0.26 µM]
S=c1[nH]c2ccccc2n1CCOc1ccc(Cl)cc1 3.89% [at 8 µM]
CCOC(=O)c1c(-c2ccc(OC)cc2)csc1NC(=O)CN(C)CC(=O)N(C)C -2.31% [at 4.2 µM]
c1ccc(OCCn2cnc3ccccc32)cc1 -5.78% [at 1 µM]
COC(=O)C1=C(C)N(Cc2ccc(Cl)cc2)C(=S)NC1c1ccc(Br)cc1 (centres undefined) 9% [at 2.1 µM]
O=c1[nH]c2ccccc2n1CCOc1ccccc1 6.24% [at 2.1 µM] and 3.18% [at 2.1 µM]
S=c1[nH]c2cccc(Cl)c2n1CCOc1ccccc1 -2.44%
